# Bioassay records (PubChem)
# Shiga inhibitor – A qHTS for Small Molecule Inhibitors of Shiga Toxin; inhibition, % at 38.7 µM; AID 2315, 2010; actives 9.2% (n = 290,000); Vero cells, Shiga toxin protein synthesis inhibition reporter; in the data active = inhibition mostly above about 28%, no sharp cut-off; inactive = mostly below about 43%; also: 0% is about no effect
# Pf growth 48h – Primary qHTS for delayed death inhibitors of the malarial parasite plastid, 48 hour incubation; P. falciparum luciferase growth in erythrocytes, 48 h; Potency, µM (doses to about 28.7 µM), inactives show top-dose activity change, negative = inhibition, hits mostly inhibitors; actives 5.9% (n = 310,000); AID 504832, 2011; also: potency is read from the fitted curve at half-maximal effect; % is scaled to controls: 0 for no effect and ±100 for the full control effect
#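 Luciferase-expressing parasites in RBCs, 2% Hct / 0.1% parasitemia final; RPMI 1640 + 0.5% Albumax; 37 C, 5% CO2, one generation; luminescence read-out, lower signal = inhibition.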
# HCV inhibitor – qHTS Assay for Inhibitors of Hepatitis C Virus (HCV) | actives 3.4% (n = 340,000) | Huh7.5.1 HCVcc-Cre infection, luciferase reporter, 44 h | Potency, µM (highest dose often 41.8 µM), without a hit: at the top dose activity change, negative = inhibition, hits mostly inhibitors | AID 651820, 2012; also: potency is read from the fitted curve at half-maximal effect; % is scaled to controls: 0 for no effect and ±100 for the full control effect
#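 Seed cells (1,000/well) for 4 h; treat with compound and infect with HCVcc-Cre, moi about 0.5. Incubate 44 h, then detect luciferase activity.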
# AMA1 RON2 block – qHTS for Inhibitors of AMA1-RON; Towards Development of Antimalarial Drug Lead: Primary Screen. actives 0.2% (n = 360,000). Plasmodium falciparum AMA1 (3D7) - RON2 peptide interaction. Potency, µM (top dose mostly 58.2 µM), for the others: at the top dose activity change, negative = inhibition, most hits filed as inhibitors. AID 720542, 2013. AlphaScreen AMA1-biotinylated RON2 peptide binding;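 also: potency is read from the fitted curve at half-maximal effect; 0% = vehicle wells and -100% = peptide control; nearly all actives have a fitted effect of over 45% in size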
#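 AMA1 (3D7) with his tag at 25 nM final met compounds first, then biotinylated RON2 peptide at 25 nM; detection used donor plus acceptor beads, 10 µg/mL apiece, read by AlphaScreen after 30 min at room temperature.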
# Pf growth 96h – Primary qHTS for delayed death inhibitors of the malarial parasite plastid, 96 hour incubation; P. falciparum luciferase reporter growth, 96 h; Potency, µM (titrated, usually from 28.7 µM), inactives show top-dose activity change, negative = inhibition, actives largely listed as inhibitors; actives 6.9% (n = 320,000); AID 504834, 2011; also: potency is read from the fitted curve at half-maximal effect; % is scaled to controls: 0 for no effect and ±100 for the full control effect
#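 Readout is luminescence from an integrated firefly luciferase in P. falciparum. Red cells, 2% hematocrit and 0.05% parasitemia final, were cultured with compound through two parasite generations (96 hours) at 37 C, 5% CO2.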
# CHX counter – Cycloheximide Counterscreen for Small Molecule Inhibitors of Shiga Toxin | max response, % | cell reporter, cycloheximide protein synthesis inhibition counterscreen | actives 12% (n = 300,000); in the data active = max response mostly above about 13%, no sharp cut-off; inactive = mostly below about 14%; also: read at 38.3 µM for the half of the compounds with a filed dose; 0% is about no effect
# An asterisk follows results filed as active; ? = inconclusive; . = no result shown. Only some compounds are listed: those with a hit (about 21% of all), similar ones and a draw of the others. Unless noted, calls follow the shape of the dose curve; as a rule, active = well fitted curve in the direction sought with a large enough effect; inconclusive = small, poorly fitted or top-dose-only effect, or another doubt; inactive = no such curve, though single readings can be large; an effect the other way counts as inactive or inconclusive.
SMILES,Shiga inhibitor,Pf growth 48h,HCV inhibitor,AMA1 RON2 block,Pf growth 96h,CHX counter
CC(C)(C)c1ccc(C(=O)NCCOc2ccccc2)cc1,33.0,130.9%,-2.5%,-3.6%,9.28µM*,26.1*
CC(C)(C)C1CCC(N2CCN(c3ccccc3)CC2)CC1 (centres undefined),3.0,-20.8%,?,-19.3%,?,-0.8
CC(Cc1ccsc1)NC(=O)CCc1nnc(CCc2ccccc2)o1 (centres undefined),-2.0,-5.0%,24.9%,-2.4%,?,0.6
CCOC(=O)C1CCCN(S(=O)(=O)c2cc(Br)cc3c2N(C(C)=O)CC3)C1 (centres undefined),-12.6,3.7µM*,?,3.8%,?,-5.9
O=[N+]([O-])c1cccc(Oc2cnccn2)c1,5.4,23.8%,23.1%,67.5%,23.9%,-5.1
COC(=O)CSc1nnc(C)c(=O)[nH]1,-8.7,5.7%,-5.7%,-6.5%,.,-1.2
O=C1CC(C(=O)N2CCN(c3ccccn3)CC2)CN1Cc1ccccc1Cl (centres undefined),.,?,-3.3%,6.0%,-5.3%,.
CCN(CC)S(=O)(=O)c1ccc2nc(SC)sc2c1,-21.8,?,-0.4%,8.3%,.,-1.3
Nc1nc(N)c2cc([N+](=O)[O-])ccc2n1,.,.,?,23.3%,.,.
O=C(CNC(=O)c1ccco1)NCc1ccc2c(c1)OCO2,.,.,11.5%,2.7%,.,.
c1csc(C(c2nnnn2C2CCCCC2)N2CCCC3(CCCCC3)C2)c1 (centres undefined),9.2,2.62µM*,24.7%,-1.8%,?,-1.0
Cc1ccc(C2CC(c3cccc(C)c3)n3ncnc3N2)cc1 (centres undefined),-15.2,.,-0.6%,4.3%,?,-2.8
O=C(CSc1ccccc1)Nc1ccccc1C(=O)O,87.5*,20.4%,9.0%,1.9%,1.6%,27.1*
Cc1nnc(NC(=O)c2oc3ccccc3c2C)s1,89.9*,116.4%,-2.3%,-1.3%,201.0%,36.0*
COc1ccc(-c2csc(NC(=O)c3ccccc3OC)c2C(=O)O)cc1OC,.,?,2.0%,-1.9%,?,0.8
CSc1nc(N)nc2c1ncn2CC(=O)N1CCN(c2ccccn2)CC1,.,.,10.1%,13.5%,.,.
CN1CCN(c2ccc(NC(=O)COc3ccccc3Cl)cc2)CC1,76.2*,12.4%,?,-6.0%,-13.4%,26.4*
C[C@H]1CN([C@@H](C)CO)C(=O)c2cccc(NS(=O)(=O)c3cn(C)cn3)c2O[C@H]1CN(C)S(C)(=O)=O,.,.,18.8%,0.0%,.,.
COc1ccc(/C=C/C(=O)c2sc(-c3ccccc3)nc2C)cc1,-11.3,-19.2%,4.7%,-10.4%,-13.4%,-0.3
CCC(CC)NC(=O)/C=C/c1ccccc1Cl,69.2*,44.3%,?,21.6%,-16.3%,35.1*
Cc1nc(=S)c2ccccc2[nH]1,7.6,.,?,6.9%,40.1%,14.0
COc1ccc(NC(=O)c2ccccc2C)c(OC)c1,19.0,-22.0%,.,-1.6%,?,23.9
COc1cccc2[nH]c3c(N4CCC(C)CC4)ncnc3c12,39.6,9.28µM*,?,-1.7%,?,20.3
COc1ccc(NC(=O)CNC(=O)c2ccco2)cc1,72.6*,40.9%,30.4%,-10.2%,?,50.6*
Cc1cccc(C(=O)N2N=C(c3ccc(NS(C)(=O)=O)cc3)CC2c2cccs2)c1 (centres undefined),-5.2,8.28µM*,?,-1.6%,?,-3.2
O=C(CN1CCCCC1)NC(=O)NC1CCCC1,55.5*,56.4%,11.6%,10.3%,5.0%,23.2*
COC(=O)c1cc2oc(C)cc2n1CC(=O)Nc1ccc(OC)c(OC)c1OC,-4.2,1.65µM*,.,.,?,-3.0
CCCc1c(C(=O)N/N=C(/C)c2ccncc2)nnn1-c1nonc1N,2.3,15.6%,-35.5%,7.9%,18.3%,1.6
CCOC(=O)c1ccc(N=c2ssnc2Cl)cc1,52.8*,58.5%,?,-17.6%,24.1%,22.8*
